30 compounds from PubChem BioAssay AID743365 (National Center for Advancing Translational Sciences (NCATS), 2014) can be followed below.

Molecules are shown by their SMILES.

The nature of the assay: qHTS profiling of inhibitors of Plasmodium falciparum (DD2) proliferation (acoustic dispense). As to conditions: P. falciparum Dd2 in erythrocytes, SYBR Green DNA, 72 h; at 49.8 µM (top of the series) unless noted.
`Cc1nc2c(C#N)cccc2n1-c1ccc(C(=O)NC2CC2)s1`: the parasite growth, lower = inhibition worked out at 2.19%.
The value for `CCC[C@H](Nc1nc(-c2ccc(NC(=O)NCC)c(OC)c2)ncc1C)c1cccnc1` was 1.45%.
For the compound `c1cncc(CN2CCC(n3ncc4c(N5CCOCC5)nc(-c5ccc6[nH]ccc6c5)nc43)CC2)c1`, the parasite growth, lower = inhibition is 0.462%.
The value for `CCCCCCOC(=O)C1(O)CC2OC1(C)n1c3ccccc3c3c4c(c5c6ccccc6n2c5c31)C(=O)NC4` (stereo not given) was 89.2% [at 1.88 µM].
In the case of `NC(=NCCCCCCN=C(N)N=C(N)Nc1ccc(Cl)cc1)N=C(N)Nc1ccc(Cl)cc1`, the parasite growth, lower = inhibition turned out to be 3.29%.
For `COc1cc(C)c2c(Oc3cccc(C(F)(F)F)c3)c(OC)cc(NCCCC(C)N)c2n1` (stereo not given), the parasite growth, lower = inhibition was -0.465%.
Take `Cc1cnc(Nc2ccc(CN3CCOCC3)cc2)nc1Nc1cccc(S(=O)(=O)NC(C)(C)C)c1`: the parasite growth, lower = inhibition came out at 0.192%.
With `CC(C)[C@H](C(=O)Nc1ccc(C(=O)NO)cc1)c1ccccc1`, the parasite growth, lower = inhibition amounted to 0.408%.
Consider `CN[C@@H]1C[C@H]2O[C@@](C)([C@H]1OC)n1c3ccccc3c3c4c(c5c6ccccc6n2c5c31)C(=O)N[C@H]4O`, for which the parasite growth, lower = inhibition came out at 0.898%.
With `CC[C@H]1OC(=O)[C@H](C)C(=O)[C@H](C)[C@@H](O[C@H]2O[C@H](C)C[C@H](N(C)C)[C@@H]2O)[C@](C)(OC)C[C@@H](C)C(=O)[C@H](C)[C@H]2N(CCCCn3cnc(-c4cccnc4)c3)C(=O)O[C@]12C` the figure was 4.52%; with `CC[C@@]1([C@@H]2O[C@@H]([C@H]3O[C@@](O)(CO)[C@H](C)C[C@H]3C)C[C@H]2C)CC[C@H]([C@]2(C)CC[C@]3(C[C@H](O)[C@@H](C)[C@@H]([C@@H](C)[C@@H](OC)[C@H](C)C(=O)O)O3)O2)O1`, -0.231% [at 23.2 µM]; with `C[C@H]1[C@@H](OC(=O)CCC(=O)O)O[C@@H]2O[C@@]3(C)CC[C@@H]4[C@H](C)CC[C@@H]1[C@@]24OO3`, -0.775%.
With `CN(C)c1ccc2nc3ccc(=[N+](C)C)cc-3sc2c1` the figure was 11.8%.
Take `CO[C@@H]1C(N(C)C(=O)c2ccccc2)C[C@H]2O[C@]1(C)n1c3ccccc3c3c4c(c5c6ccccc6n2c5c31)C(=O)NC4=O` (stereo not given in full): the parasite growth, lower = inhibition amounted to 10.1%.
The value for `COC(=O)[C@]12CCC(C)(C)C[C@@H]1[C@@H]1C(=O)C=C3[C@@]4(C)C=C(C#N)C(=O)C(C)(C)[C@@H]4CC[C@@]3(C)[C@]1(C)CC2` was 23.1%; that for `COc1ccc(-c2cc3c(C)nc(N)nc3n(C3CCC(OCCO)CC3)c2=O)cn1` (stereo not given) was -0.346%.
As for `CO[C@H]1C=CO[C@@]2(C)Oc3c(C)c(O)c4c(O)c(c(C=NN5CCN(C)CC5)c(O)c4c3C2=O)NC(=O)C(C)=CC=C[C@H](C)[C@H](O)[C@@H](C)[C@@H](O)[C@@H](C)[C@H](OC(C)=O)[C@H]1C`, the parasite growth, lower = inhibition is -0.189% [at 16.5 µM].
For `CCc1cc(Nc2nccc(-c3c(-c4ccc(OC)c(C(=O)Nc5c(F)cccc5F)c4)nc4ccccn34)n2)c(OC)cc1N1CCC(N2CCN(S(C)(=O)=O)CC2)CC1`, the parasite growth, lower = inhibition is -0.192%.
The value for `O=C1C(=O)c2ccccc2C(O)=C1C1CCC(c2ccc(Cl)cc2)CC1` (stereo not given) was 3.04%.
For the compound `COc1ccc2cc3[n+](cc2c1OC)CCc1cc2c(cc1-3)OCO2`, the parasite growth, lower = inhibition was -0.889%.
The value for `Cc1nc2cnc3ccc(C#Cc4cccnc4)cc3c2n1-c1ccc(C(C)(C)C#N)cc1` was 0.532%.
With `COc1cc2c(Oc3ccc(NC(=O)C4(C(=O)Nc5ccc(F)cc5)CC4)cc3F)ccnc2cc1OCCCN1CCOCC1` the figure was 0.0003%.
Regarding `CCN(CC)CCNC(=O)c1c(C)[nH]c(C=C2C(=O)Nc3ccc(F)cc32)c1C`, the parasite growth, lower = inhibition is -0.534% [at 100 µM].
With `COc1cc([C@@H]2c3cc4c(cc3[C@@H](O[C@@H]3O[C@@H]5CO[C@@H](c6cccs6)O[C@@H]5[C@H](O)[C@@H]3O)[C@H]3COC(=O)[C@H]23)OCO4)cc(OC)c1O` the figure was -0.345%; with `CCC(=O)N1CCN(c2ccc(-n3c(=O)ccc4cnc5ccc(-c6cnc7ccccc7c6)cc5c43)cc2C(F)(F)F)CC1`, 3.68%; with `CC(C)Oc1cc(Nc2nc(N[C@@H](C)c3ccc(F)cn3)ncc2Cl)[nH]n1`, 3.28%.
Consider `Cc1cn(-c2cc(NC(=O)c3ccc(C)c(Nc4nccc(-c5cccnc5)n4)c3)cc(C(F)(F)F)c2)cn1`, for which the parasite growth, lower = inhibition was 7.6%.
With `CCC(C=C[C@@H]1OC(=O)C=C[C@H]1C)=C[C@H](C)CC=CC(C)=C[C@@H](C)C(=O)[C@@H](C)[C@H](O)[C@@H](C)CC(C)=CC(=O)O`, the parasite growth, lower = inhibition is 97.6% [at 1.88 µM].
With `Cc1cn[nH]c1`, the parasite growth, lower = inhibition came to 23.6%.
On to `COc1cc(NC(C)CCCN)c2ncccc2c1` (stereo not given), for which the parasite growth, lower = inhibition was -0.0889%.
